Source: the supplement of paper PMC4166925
± gives the standard deviation of the averaged measurements. In all, about 33,000 sequences were measured (“E-score (dimensionless, -0.5 to 0.5)”: median about -0.046, highest 2% from about 0.36 on). Shown is part of a subset that was picked to be rich in the highest values.

System: T1, SpTbr T-box DNA-binding domain (GST fusion)
T1 sequence: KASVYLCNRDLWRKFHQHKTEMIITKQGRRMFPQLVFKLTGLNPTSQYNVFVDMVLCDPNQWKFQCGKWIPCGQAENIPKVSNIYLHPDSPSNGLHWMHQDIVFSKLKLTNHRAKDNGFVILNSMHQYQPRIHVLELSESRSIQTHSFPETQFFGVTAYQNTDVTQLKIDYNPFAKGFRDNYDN
Experiment: PBM E-score of 8-mer (E-score (dimensionless, -0.5 to 0.5)); Tbr is Tbrain of the sea star Patiria miniata (Pm) or the sea urchin Strongylocentrotus purpuratus (Sp); higher = stronger binding preference
Settings: the construct has about 5 more residues each side
Experimental: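 Universal protein-binding microarray (Agilent AMADID 016060, 60-bp probes with a 35-bp variable region) incubated with 200 nM GST-fused Strongylocentrotus purpuratus Tbr T-box DNA-binding domain (residues 362-554) in PBS pH 7.5. Scored for every ungapped 8-mer (given with its reverse complement) as E-score (range -0.5 to 0.5; >0.45 counts as bound) and Z-score of median probe intensity. Two replicate arrays (datasets 1 and 2).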
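Note: protein at 200 nM in PBS on universal double-stranded arrays.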

Row | Sequence | PBM E-score of 8-mer
1 | AGGTGGGA | 0.433 ± 0.0055
2 | GCTGTTAA | 0.162 ± 0.0053
3 | ATAGGTGC | 0.412 ± 0.012
4 | TAGACCCA | -0.101 ± 0.067
5 | CAGTGTGA | 0.393 ± 0.0076
6 | AGTTAACG | 0.127 ± 0.006
7 | GACCACCC | -0.0294 ± 0.0021
8 | GTCTAGAA | -0.242 ± 0.049
9 | ATATAGGC | -0.0504 ± 0.058
10 | AAGGTGAC | 0.381 ± 0.026
11 | ATAACCAC | -0.138 ± 0.015
12 | GCGCTAAC | 0.388 ± 0.007
13 | CAGGACTA | -0.191 ± 0.029
14 | CGCGAAAA | 0.347 ± 0.04
15 | AGAGGGAA | -0.179 ± 0.028
16 | ACCGTTCA | 0.027 ± 0.023
17 | ACAACCCT | 0.0805 ± 0.0049
18 | CCCCCATC | -0.0563 ± 0.053
19 | GTGTCACA | 0.436 ± 0.011
20 | CAAGCTTC | -0.215 ± 0.013
21 | AGAGAAAT | -0.0136 ± 0.08
22 | AGCGAAAA | -0.0276 ± 0.011
23 | ACAAAGCC | -0.0854 ± 0.036
24 | ATGCTCAC | 0.277 ± 0.023
25 | CAGTCCAC | 0.192 ± 0.026

Row | Sequence | PBM E-score of 8-mer
26 | AGGTTTGC | -0.0997 ± 0.11
27 | AACACTGA | 0.0941 ± 0.085
28 | CCCGCGAA | 0.371 ± 0.019
29 | AGGGTGAT | 0.123 ± 0.024
30 | AGCTAACG | 0.236 ± 0.016
31 | AAGGTGCA | 0.35 ± 0.01
32 | AAGTTTGA | -0.0385 ± 0.021
33 | AACCTCGA | -0.0446 ± 0.051
34 | AATGGCTG | -0.183 ± 0.012
35 | GACCCGTA | -0.0138 ± 0.012
36 | ACTGAGGA | -0.0611 ± 0.02
37 | ACTTCGAG | 0.0665 ± 0.024
38 | CTGTCAAC | 0.35 ± 0.023
39 | AACCTTGC | 0.00568 ± 0.0057
40 | ACATAGGT | 0.221 ± 0.02
41 | GACCTCCC | -0.159 ± 0.12
42 | GTGACAAA | 0.38303 ± 5.7e-05
43 | CGAGGTCA | 0.0539 ± 0.041
44 | AACACTTA | 0.386 ± 0.031
45 | TAAGAACA | -0.0304 ± 0.082
46 | GTGTTAAC | 0.4543 ± 0.0026
47 | AACCTGAC | 0.121 ± 0.003
48 | GAACCTGC | -0.126 ± 0.13
49 | CAGCCGGA | 0.05 ± 0.018
50 | ACGCCCAA | -0.049 ± 0.13

Row | Sequence | PBM E-score of 8-mer
51 | AGTTGGCC | -0.112 ± 0.0038
52 | GGGCGTCA | 0.376 ± 0.017
53 | TGCGCGAA | 0.349 ± 0.036
54 | CGCACCAG | 0.242 ± 0.0071
55 | CTAGCACA | 0.271 ± 0.018
56 | TCAACAAA | -0.0651 ± 0.048
57 | CCGGGATC | -0.0846 ± 0.051
58 | ACCTGTAA | 0.154 ± 0.021
59 | AAGAGGTA | -0.272 ± 0.035
60 | ACACTTTA | 0.324 ± 0.043
61 | ACACTTGC | 0.4 ± 0.0054
62 | GTGTGGGA | 0.387 ± 0.038
63 | AACACTTC | 0.407 ± 0.0093
64 | GAACACTA | 0.013 ± 0.018
65 | CAGTGTAA | 0.0331 ± 0.071
66 | CTGTTGTA | 0.0999 ± 0.01
67 | ACCTGTCT | 0.104 ± 0.0037
68 | CACCTCTA | 0.416 ± 0.0043
69 | CACACACG | 0.233 ± 0.057
70 | TACACATA | 0.168 ± 0.022
71 | CGAGGGGA | -0.0885 ± 0.018
72 | ACCACACA | 0.248 ± 0.037
73 | CTCACACA | 0.438 ± 0.0081
74 | CAGAAACC | -0.106 ± 0.08
75 | CCCCTTCG | -0.137 ± 0.046

Row | Sequence | PBM E-score of 8-mer
76 | CGCGACCG | 0.29 ± 0.031
77 | CCACTATC | 0.129 ± 0.028
78 | AAGTGCTG | 0.246 ± 0.04
79 | TCGCACCA | 0.434 ± 0.023
80 | CTTACGCA | 0.0993 ± 0.0077
81 | ATCCTGCC | -0.182 ± 0.054
82 | ACGTGTGC | 0.253 ± 0.017
83 | GGCGCGAA | 0.463 ± 0.011
84 | CTTTAAGC | -0.136 ± 0.004
85 | GGTGTGGA | 0.456 ± 0.014
86 | GCGTCAAA | 0.31 ± 0.029
87 | AGAGAGCT | -0.0758 ± 0.017
88 | AGTCACAG | 0.0674 ± 0.028
89 | ATGTTGGG | -0.0592 ± 0.0084
90 | CTGTGACC | 0.142 ± 0.026
91 | AACCTCGG | -0.108 ± 0.049
92 | ACACCTGC | 0.4527 ± 0.0032
93 | CTGTGAAA | 0.396 ± 0.017
94 | CGGTGACA | 0.326 ± 0.026
95 | ATTCGCAA | 0.29 ± 0.016
96 | CACACCAC | 0.394 ± 0.015
97 | CTCCACAG | -0.0194 ± 0.034
98 | ACAGTGTA | 0.0565 ± 0.017
99 | AAGGCGCT | 0.306 ± 0.035
100 | TCTATCAA | -0.141 ± 0.0063

Row | Sequence | PBM E-score of 8-mer
101 | CTGAGAAA | -0.0469 ± 0.13
102 | TATTCACA | 0.423 ± 0.023
103 | TGCATTAA | 0.022 ± 0.05
104 | GCATGCTA | 0.00793 ± 0.094
105 | GCAGAGAA | -0.328 ± 0.0058
106 | CGGTGGGA | 0.00775 ± 0.037
107 | TCATTGAA | -0.129 ± 0.0043
108 | GACTCGAC | -0.0494 ± 0.0017
109 | CAGCTCGG | -0.132 ± 0.057
110 | GGCGTGCA | 0.0836 ± 0.055
111 | GGGTGCCA | 0.3739 ± 0.003
112 | ACTTCACA | 0.357 ± 0.02
113 | ACTGGACC | -0.203 ± 0.069
114 | CCTAACAG | 0.0988 ± 0.11
115 | ACACCTGG | 0.44 ± 0.029
116 | AACCTTAG | -0.144 ± 0.086
117 | GGTCGCAC | 0.365 ± 0.046
118 | AAAGTGAC | 0.367 ± 0.032
119 | AGTGCCCC | -0.185 ± 0.025
120 | AGGTTGAT | -0.0456 ± 0.014
121 | GGTGACTA | 0.196 ± 0.039
122 | CCGGTGTC | 0.18 ± 0.047
123 | AGAGAGAG | 0.0384 ± 0.024
124 | CGGGTGCC | 0.18 ± 0.0043
125 | GATCACGC | 0.359 ± 0.037

Row | Sequence | PBM E-score of 8-mer
126 | AGTACTGA | -0.0534 ± 0.012
127 | AAGTGGTG | 0.205 ± 0.007
128 | CAATACTG | -0.127 ± 0.0078
129 | ATAGCCAT | -0.118 ± 0.018
130 | AACTGGTG | 0.188 ± 0.02
131 | CCGCCACA | 0.157 ± 0.021
132 | GACCTGCC | 0.0636 ± 0.012
133 | GCTTCAAA | 0.0158 ± 0.019
134 | GTCACAAC | 0.293 ± 0.0073
135 | TAGTGCAA | 0.247 ± 0.024
136 | CAATCCTA | -0.0316 ± 0.041
137 | CAGAAATG | -0.202 ± 0.012
138 | GACCTCGC | 0.0532 ± 0.0042
139 | ACATGGCA | -0.0601 ± 0.028
140 | GATGCAAA | 0.0247 ± 0.033
141 | ACTGTCAC | 0.35403 ± 0.00029
142 | CGCTAACC | 0.19 ± 0.0091
143 | AGGAGTAT | -0.223 ± 0.0026
144 | GCACCTAC | 0.352 ± 0.025
145 | CCCACCTC | 0.251 ± 0.043
146 | AAGTGCGA | 0.483 ± 0.0069
147 | CACCCCCG | 0.234 ± 0.018
148 | TACGCCTA | 0.0945 ± 0.018
149 | ACAAGGTA | 0.0584 ± 0.021
150 | AACCACTT | -0.0435 ± 0.018

Row | Sequence | PBM E-score of 8-mer
151 | ACAATAGA | -0.149 ± 0.042
152 | ATTTGGGC | -0.181 ± 0.017
153 | GGACAACA | 0.0909 ± 0.012
154 | AGCTAGCT | 0.0778 ± 0.066
155 | AACACAGC | 0.115 ± 0.086
156 | CCCGACAG | 0.0718 ± 0.038
157 | ATTGGTCC | -0.197 ± 0.039
158 | ATCCAGAG | -0.25 ± 0.021
159 | CGACACCC | 0.416 ± 0.028
160 | ACGTGTCC | 0.0769 ± 0.048
161 | CACACCCG | 0.448 ± 0.016
162 | GCCACGAA | 0.00399 ± 0.009
163 | AAAACTCC | -0.156 ± 0.054
164 | GGTCACAC | 0.46 ± 0.013
165 | AAATTCTG | -0.136 ± 0.06
166 | GTCAAGCA | 0.0528 ± 0.058
167 | ACACCCGC | 0.3794 ± 0.0031
168 | AGACTTTC | 0.00343 ± 0.055
169 | GTTGTCTA | -0.123 ± 0.027
170 | AGGCGAGA | 0.373 ± 0.012
171 | AGGTGTGG | 0.486 ± 0.0081
172 | ATTGTCAA | 0.225 ± 0.019
173 | ACACCTCC | 0.4854 ± 0.0043
174 | CCTGCTAA | 0.269 ± 0.031
